In the library only some 5.5% were active in any assay of this set; here they are far more common.
Giardia killer = kills Giardia lamblia | Giardia lamblia trophozoite viability | actives 0.15% (n = 340,000) | AID 540267 | activity change, % at 7.66 µM, hits read low; in the data active means activity change below about -80%; inconclusive means between about -30% and that limit;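 further: parasites exposed to compound for two days anaerobically before the ATP read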
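Anaerobic 48 hrs incubation at 37 deg C of 100 trophozoites/well with test compounds; ATPLite 1-Step luminescence, 15-30 min RT, reports cellular ATP as viability.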
Sfp PPTase inh = inhibitors of Bacillus subtilis Sfp phosphopantetheinyl transferase. Q9F4F7. Biochemical Sfp PPTase activity, qHTS. Potency, µM, for the others: largest response in the series, negative = inhibition, usual class: inhibitors. actives 3.5% (n = 310,000). AID 1490;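 further: the enzyme is Sfp with the accession as filed and its product quenches rhodamine fluorescence; potency means the concentration at half of the fitted maximal effect; 0% = enzyme reaction without inhibitor and -100% = no enzyme wells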
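After 15 min at room temperature with compound, 15 nM Sfp received 5 uM rhodamine-CoA plus 12.5 uM BHQ-2-ybbR (50 mM Hepes pH 7.6, 10 mM MgCl2). Rate came from the fluorescence difference over 30 min, ex 525/em 598 nm.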
Coupling enz = counter-screen for Giardia aldolase inhibitors: coupling enzyme system; actives 0.67% (n = 290,000); activity change, negative = inhibition, % at 58.2 µM, hits read low; coupling enzyme system counterscreen, AmpLite Red fluorescence; in the data active means activity change below about -30%
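Activity here indicates interference with the coupling reaction, not aldolase inhibition. Compounds at 57.5 uM final met coupling enzymes for 10 min at RT; substrate and AmpLite Red detection followed, with a 525/598 nm fluorescence read after 20 min.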
ELG1 repair inh = blocks ELG1-dependent DNA repair in HEK293T cells. AID 504467. actives 2.3% (n = 330,000). HEK293T ELG1-luciferase reporter, luminescence, 16 h; DNA damage induced by 5-fluorouridine. Potency, µM (highest dose often 46.1 µM), for inactives: at the highest dose activity change, negative = inhibition, most hits filed as inhibitors; further: potency means the concentration at half of the fitted maximal effect; nearly all actives have a fitted effect of over 55% in size
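DMSO vehicle served as the neutral condition. Each well held 2,000 cells given 5-fluorouridine plus compound; after 16 hr at 37 °C/5% CO2, ONE-Glo was added and luciferase measured 30 min later.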
An asterisk follows results filed as active; ? = inconclusive; . = no result given; ! = not active in a repeat. Unless noted, the call rests on the fitted dose curve; in most records, active means well fitted curve in the direction sought with a large enough effect; inconclusive means small, poorly fitted or top-dose-only effect, or another doubt; inactive means no such curve, though single readings can be large; an effect the other way counts as inactive or inconclusive. Unless noted, on the % scale 0 is the no-effect control and ±100 the full control effect.

SMILES	Giardia killer	Sfp PPTase inh	Coupling enz	ELG1 repair inh
COc1ccc(-n2ccc(-c3nn(-c4cccc(C(F)(F)F)c4)ccc3=O)n2)cc1	-2	21%	-7	8.2µM*
CCNc1ccccc1CP(=O)(c1ccccc1)c1ccccc1O (configuration not stated)	25	1.4µM*	-58*	-12%
O=C(CSc1cn[nH]n1)Nc1cccc(C(=O)O)c1	7	35µM*	0	-2%
COC(=O)c1c(C)[nH]c(C(=O)OCc2csc(CC(=O)Nc3ccccc3C)n2)c1C	30	.	.	8.2µM*
COc1ccc2c(c1)C1=NN(/C(C)=C/C(C)=O)C(c3ccc(F)cc3)C1CC2 (configuration not stated)	3	-8%	-11	?
CCCNC(=O)CSc1n[nH]c(=O)n1CCc1ccccc1	-12	1%	0	19%
Oc1ccccc1C=NCc1ccccc1	.	1%	.	.
COc1cccc(CN(C)C(=O)c2cc(S(=O)(=O)N3CCCC3)ccc2C)c1OC	1	.	.	?
COCCCn1c(Cc2csc(Nc3ccc(F)cc3)n2)nnc1SCC(N)=O	12	50µM*	4	18%
CSc1ccc(-c2sc(Nc3cccc4ccccc34)n[n+]2-c2ccccc2)cc1	-24	50µM*	-18	3%
COC(=O)CCC(=O)OC1(C)C(=O)C2=CN(CCCCO)C(c3ccc(OC)cc3)=CC2=C(Br)C1=O (configuration not stated)	.	-18%	-47*!	8%
COc1ccccc1OCCCn1cc(C#N)c2ccccc21	7	-13%	-32*	11%
COc1ccc(/C=N/NC(=O)c2nc(-c3ccccc3)n(-c3ccccc3)n2)cc1OC	16	-15%	-3	13µM*
Cn1cnc([N+](=O)[O-])c1Sc1ncnc2nc[nH]c12	6	79µM*!	4	0.21µM*
CCc1ccc(N(CC(=O)N2CCCCCC2)S(C)(=O)=O)cc1	16	12%	0	-2%
Cc1cc(NN)nc(NS(=O)(=O)c2ccc(Cl)cc2)n1	2	-19%	0	2%
COc1ccc(/C=C/C(=O)NNc2cc(=O)n(C)c(=O)n2C)cc1OC	-20	9%	-31*	-6%
CCN(Cc1ccc(OC)c(F)c1)C(=O)/C=C/c1ccc(S(=O)(=O)N2CCOCC2)cc1	4	.	.	?
CCOc1ccc(Nc2c3ccccc3nc3ccccc23)cc1	0	-12%	-2	5.8µM*
Cc1ccc(-c2nnc(NCc3nc4ccccc4[nH]3)c3ccccc23)cc1S(=O)(=O)N1CCCCC1	0	25%	1	8.2µM*
CCCOc1ccc(C2=NNC(c3cccs3)=Nc3ccc(OC)cc32)cc1	-8	-1%	-1	16µM*
O=C(c1ccc(CSc2nc3ccncc3[nH]2)cc1)N1CCCCCC1	?	23%	-1	?
CC1CCc2sc(C(=O)NNC(=S)NC3CC3)cc2C1 (configuration not stated)	-5	11%	.	?
COc1ccc(CNc2ccnc(-c3cccc(NS(C)(=O)=O)c3)n2)c(OC)c1	.	-20%	0	.
COc1ccc(N2CCN(C(=O)CSc3nnc(-c4cc5ccccc5cc4O)n3C)CC2)cc1	5	12%	4	11µM*
SMILES	Giardia killer	Sfp PPTase inh	Coupling enz	ELG1 repair inh
CCc1c(C)sc(NC(=S)N2CCN(CC)CC2)c1C(=O)OC	4	-4%	-1	-14%
O=C1/C(=C/c2ccccc2O)SC(=S)N1Cc1cccnc1	14	50µM*	2	5%
Cc1ccc(Cn2c(O)c(N=NC(=S)Nc3ccccc3F)c3ccccc32)cc1	-7	8%	-7	5.2µM*
COc1ccccc1CC(=O)OC(C)C(=O)Nc1ccc(S(=O)(=O)N2CCCCC2)cc1 (configuration not stated)	5	.	.	-9%
CCCc1nc(NCC2CCCO2)c2nnn(Cc3ccccc3)c2n1 (configuration not stated)	3	-4%	3	26µM*
Clc1ccc(C2=NNC(=NCc3ccc4c(c3)OCO4)SC2)cc1	-17	-17%	0	?
COc1ccc2[nH]c(=O)c(CN(Cc3ccco3)C(c3nnnn3Cc3ccccc3)C(C)C)cc2c1 (configuration not stated)	60	-7%	-4	?
Cc1c(C(C)(C)O)[nH]c2ccc(C(F)(F)F)cc12	-3	19%	-1	8%
Clc1ccc(Nc2nc(-c3cccnc3)cs2)cc1	-13	79µM*	-1	?
Fc1ccc(Nc2nc(-c3cccnc3)nc3ccccc23)cc1	.	-21%	0	.
CCN(CC)CCn1c2ccccc2c2n[nH]c(=S)nc21	10	28µM*	0	7%
CCOc1ccccc1N=C1SC(CC(=O)Nc2ccc(OC)cc2OC)C(=O)N1CCC1=CCCCC1 (configuration not stated)	7	18%	-10	7.3µM*
O=C(CNC(=O)C1CCCCC1)OCC(=O)c1ccc(C2CCCCC2)cc1	-2	.	.	.
CSc1ccc(C(=S)N2CCN(C)CC2)cc1	7	6.3µM*	-2	?
O=C(NCc1ccc(C(F)(F)F)cc1)C12CN(Cc3ccccc3)CC1C(c1cccc([N+](=O)[O-])c1)=NO2 (configuration not stated)	7	14%	-8	1%
Cc1nc(C)c(C(=O)NCCC(c2ccccc2)c2ccccc2)o1	-23	-6%	3	5.8µM*
C#CCCCO/N=C1/[C@H]2O[C@@H]2[C@@H](O)[C@H]2[C@H]1CCn1c(=O)n(-c3ccccc3)c(=O)n12	.	9%	0	.
O=C1CC(c2ccccc2)CC2=C1C(c1ccccn1)Nc1ccccc1N2 (configuration not stated)	25	13%	1	0%
COC(=O)C1(CO)NC(c2ccc(C)cc2)C2C(=O)N(c3ccccc3)C(=O)C21 (configuration not stated)	0	19%	1	12%
COC(=O)CSc1nc2cc3c(cc2cc1C)OCO3	48	-6%	-3	?
Cc1cc(C2=NNC(=NCc3ccccc3)SC2)c(C)n1-c1c(C)n(C)n(-c2ccccc2)c1=O	-11	-3%	-1	-14%
Cc1ccc(C(=O)N/C(=C/c2ccco2)C(=O)N2CCOCC2)cc1	-1	17%	1	9%
CCn1c(SCC(=O)Nc2nc(-c3ccc(C)cc3)cs2)nnc1-c1ccccc1	-1	1%	-6	26µM*
COC(=O)c1[nH]c2cccc(C)c2c1NC(=O)CN1CCN(C(=O)c2ccco2)CC1	-6	-13%	4	?
CN(C(=S)Nc1ccc(Oc2ccccc2)cc1)c1ccc(O)cc1	-5	7.9µM*	-50*	-24%
O=C(Nc1nnc(C2CC2)s1)c1cncc(Br)c1	-3	.	.	?
Cc1cccc2cc(C(c3nnnn3CC3CCCO3)N3CCOCC3)c(=O)[nH]c12 (configuration not stated)	-1	5%	-4	4%
CCC(=O)Nc1nc(C)c(-c2csc(Nc3cccc(O)c3)n2)s1	6	?	-6	2.6µM*
COc1ccccc1N(C)S(=O)(=O)c1ccc(C(=O)N(C)Cc2ccc(OC(F)F)cc2)cc1	0	.	.	16µM*
COc1cccc(N2CCN(C(=O)CCCCCNc3nc(=S)[nH]c4ccccc34)CC2)c1	10	10%	-4	18µM*
